# Assay outcomes (PubChem)
# Rab9 promoter act = activators of Rab9 promoter; hit rate 2.8% among 320,000; Potency, µM (series often up to 9.22 µM), inactives show at the top dose activation, negative = inhibition, hits mostly activators; Huh7 Rab9 promoter-luciferase reporter, luminescence, 24 h; further: % of control where 0% means no effect; nearly all actives have a fitted effect of over 60% in size
#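 Steps: seed 1500 Huh7 Rab9-luc cells per well, rest 2 h at 37 °C; add compound in DMSO; incubate 24 h; add luciferase reagent, 10 min ambient; read luminescence.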
# SMN2 splice up = enhancers of SMN2 splice variant expression; hit rate 2.8% among 210,000; HEK293 SMN2-luciferase splicing reporter, luminescence, 30-36 h; Potency, µM (titrated, usually from 46.1 µM), inactives show top-dose activity change, positive = activation, hits mostly activators; further: % of control where 0% means no effect; nearly all actives have a fitted effect of over 55% in size
#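 qHTS luciferase splicing reporter: luminescence rises when SMN2 exon 7 is included in transfected HEK293 cells. Compound exposure lasted 30-36 h at 37C, with 4.5 mM final sodium butyrate as control, followed by a ONE-Glo read.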
# KinaseGlo FLuc = blocks Kinase-Glo luciferase, a counter-screen artifact; Q27757; Kinase-Glo luciferase, ATP luminescence, 8 min; Potency, µM (doses to about 38.3 µM), for inactives: at the top dose activity change, negative = inhibition, most hits filed as inhibitors; hit rate 0.28% among 200,000; AID 1379; further: on the % scale 0 is the no-effect control and ±100 the full control effect; nearly all actives have a fitted effect of over 60% in size
#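 Luminescence was the read-out, taken after 8-minute incubation at ambient temperature. Luciferase turned over luciferin with 10 uM ATP in imidazole pH 7.2 buffer containing KCl, MgCl2, Tween 20 and BSA.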
# FLuc modulator = inhibits or activates purified firefly luciferase, miR-21 counter-screen; P08659; purified FLuc, Km substrates, luminescence inhibition; Potency, µM (highest dose often 57.5 µM), for inactives: at the top dose activity change, negative = inhibition, most hits filed as inhibitors; hit rate 6.9% among 360,000;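 further: plate controls were vehicle for no effect and reference inhibitor for full effect; nearly all actives have a fitted effect of over 55% in size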
# Target sequence (P08659 whole entry, looked up): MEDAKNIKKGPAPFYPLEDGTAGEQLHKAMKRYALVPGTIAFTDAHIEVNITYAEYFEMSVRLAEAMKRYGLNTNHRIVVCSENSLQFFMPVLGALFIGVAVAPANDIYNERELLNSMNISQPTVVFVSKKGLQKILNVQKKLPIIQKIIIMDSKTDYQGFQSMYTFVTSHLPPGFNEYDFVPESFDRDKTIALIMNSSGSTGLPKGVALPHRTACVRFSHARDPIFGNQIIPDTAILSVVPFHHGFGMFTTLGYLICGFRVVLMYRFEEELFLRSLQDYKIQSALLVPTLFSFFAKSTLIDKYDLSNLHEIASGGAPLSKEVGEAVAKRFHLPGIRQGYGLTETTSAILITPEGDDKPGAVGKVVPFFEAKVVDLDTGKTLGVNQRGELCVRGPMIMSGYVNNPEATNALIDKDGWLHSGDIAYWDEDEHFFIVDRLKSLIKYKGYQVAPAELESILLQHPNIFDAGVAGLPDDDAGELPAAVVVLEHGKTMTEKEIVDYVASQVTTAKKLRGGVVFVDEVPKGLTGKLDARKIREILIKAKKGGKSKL
#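 Purified P. pyralis luciferase, 10 nM final, with Km-level 10 uM D-luciferin and 10 uM ATP in 50 mM Tris acetate pH 7.5, 10 mM Mg acetate, 0.01% Tween-20, 0.05% BSA; 6-point qHTS titration about 60 µM downward; luminescence read.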
# NPC1 promoter act = NPC1 promoter activation; Huh7 NPC1 promoter luciferase reporter, 24 h; Potency, µM (highest dose often 9.22 µM), for inactives: at the highest dose activation, hits mostly activators; hit rate 2.4% among 320,000; further: % of control where 0% means no effect; nearly all actives have a fitted effect of over 60% in size
#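 Readout is luciferase luminescence, reflecting NPC1 promoter activation in stably transfected Huh7 cells after 24 h compound exposure at 37 °C in reduced-serum medium with 10% FBS.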
# ELG1 genotox = genotoxicity induction in ELG1-luciferase HEK293T cells; HEK293T ELG1-luciferase reporter, luminescence, 16 h; Potency, µM (titrated, usually from 46 µM), for the others: top-dose activity change, positive = activation, most hits filed as activators; hit rate 1.3% among 330,000; further: % of control where 0% means no effect; nearly all actives have a fitted effect of over 60% in size
#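 ELG1-luciferase HEK293T cells, 2,000/well; compound pinned in; 16 hr, 37 °C, 5% CO2; ONE-Glo, 30 min RT; luminescence on CCD imager.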
# The depositor's hits bear a star; u = inconclusive; x = no result given; [ ] = dose if it differs, or a comment. A selection: hits, their analogues and other compounds. The true share with any hit is near 7.5%. The call rests on the fitted dose curve; in most records, active means well fitted curve in the direction sought with a large enough effect; inconclusive means small, poorly fitted or top-dose-only effect, or another doubt; inactive means no such curve, though single readings can be large; an effect the other way counts as inactive or inconclusive. Potency means the concentration at half of the fitted maximal effect.
SMILES,Rab9 promoter act,SMN2 splice up,KinaseGlo FLuc,FLuc modulator,NPC1 promoter act,ELG1 genotox
Cc1ccc(NC(=O)CCn2cnc3cc(C)c(C)cc32)cc1,-1%,-5%,3%,-11%,-1%,-2%
O=C1NN(c2ccc(Cl)c(Cl)c2)C(=O)/C1=C/c1ccc(-c2ccccc2C(=O)O)o1,-4%,x,x,u,-3%,1%
CNC(=O)/C(C#N)=C/c1ccc(-c2ccc(OC)cc2[N+](=O)[O-])o1,u,16µM*,2%,u,29%,13%
COc1cccc(Nc2nc(-c3sc(NC(=O)c4ccccc4)nc3C)cs2)c1,-1%,-59%,-5%,19µM*,0%,-7%
C=CC1=C2C=C(C3CC3)N(C3CCCCC3)C=C2C(=O)C(C)(OC(=O)c2ccco2)C1=O (stereo not drawn),x,8%[9.22 µM],-6%[7.66 µM],x,x,x
NC(=O)c1ccsc1NC(=O)c1ccc2c(c1)CCCC2,u,1.6µM*,u,0.6µM*,u,2.6µM*
Cc1ccc(-c2noc(CCCc3ccccc3)n2)cc1,10%,5%,-3%,24µM*,29%,14%
CCOc1ccc(-c2nc(SCC(=O)Nc3ccc4c(c3)OCCO4)c(-c3ccc(F)cc3)[nH]2)cc1,x,-15%,x,3%,x,x
Cc1[nH]nc(N=CC2=C(O)CC(C)(C)CC2=O)c1-c1ccccc1,0%,-11%,0%,13µM*,-4%,18%
Cc1cccc(-n2ncc3c(N(CCO)CCO)ncnc32)c1,3.5µM*,14µM*,-1%,15µM*,3.2µM*,u
Nc1c(C(=O)Nc2cccc(F)c2)nnn1-c1ccc2c(c1)OCCO2,0.32µM*,x,x,0.6µM*,0.1µM*,0.65µM*
NC(=O)Cn1cc(/C=N/NC(=O)c2ccc(Cn3cc(Cl)cn3)o2)c(-c2ccccc2)n1,-4%,x,x,1%,1%,0%
O=C(Cn1c(=O)oc2cc(S(=O)(=O)NCc3ccccc3)ccc21)N(CCO)Cc1ccccc1,x,x,x,-1%,x,x
COc1cccc(C(=O)N(Cc2cccnc2)c2nc3c(OC)ccc(C)c3s2)c1OC,x,x,x,-2%,x,x
CCc1ccc(-c2cc(C(=O)N/N=C/c3c[nH]c4ccccc34)[nH]n2)cc1,-1%,27%,3%,4.3µM*,-10%,-7%
Cc1cccc(C)c1OCc1cc(C(=O)NC2CCC2)no1,11%,x,x,u,16%,9%
Cc1noc(/C=C/N(C)C)c1S(=O)(=O)N1CCCC(C(=O)Nc2ccc(F)cc2F)C1 (stereo not drawn),2%,-4%,x,3%,18%,-12%
Cc1ccc(/C=N/Nc2ncc(Cl)cc2Cl)s1,u,u,-4%,6µM*,3.5µM*,u
C/C(=N\Nc1ccccc1[N+](=O)[O-])c1ccc(N2CCOCC2)cc1,3.2µM*,u,-12%,3.4µM*,2.8µM*,u
CCOc1cc(-c2nc(-c3ccc(-c4ccc(C)cc4)nc3OC)no2)cc(OCC)c1OCC,x,-10%,x,0%,x,x
Cc1sc(NC(=O)C2=COCCO2)c(C(N)=O)c1C,22%,x,x,17µM*,14%,28%
OCCNCc1ccc(OCc2ccc(Cl)cc2Cl)cc1,18%,-9%,2%,15µM*,12%,u
CCCc1cc(-c2ccc3c(c2)COc2c4ccccc4nn2-3)on1,2.8µM*,x,x,1.1µM*,2.8µM*,u
Cc1ccc(CNC(=O)Nc2cccc(C)c2)cc1,2.8µM*,u,-1%,9.5µM*,u,u
